The source of these data is PubChem BioAssay (Tox21).

Records with an inconclusive call do not appear. Activity calls are given as the source filed them. Calls follow the shape of the full dose curve. Residues, ends and D or L forms follow the SMILES beside them.

The target in this experiment is Peroxisome proliferator-activated receptor gamma (Homo sapiens) (UniProt P37231). The experiment can be described thus: qHTS assay to identify small molecule antagonists of the peroxisome proliferator-activated receptor gamma (PPARg) signaling pathway (AID 743191). Also: nearly all actives have a fitted effect of over 30% in size. The settings on record: HEK293H PPARg-UAS-bla, beta-lactamase ratio, antagonist, 17 h; series mostly up to 62.6 µM. The text has this: U.S. Tox21 Program National Center for Advancing Translational Sciences [NCATS] NIH Chemical Genomics Center [NCGC] U.S. Environmental Protection Agency [EPA] National Institutes of Environmental Health Sciences [NIEHS] National Toxicology Program [NTP] U.S. Food and Drug Administration [FDA] Tox21 Assay Overview: The peroxisome proliferator-activated receptors (PPARs) are lipid-activated transcription factors of the nuclear receptor superfamily with three distinct subtypes namely PPAR alpha, PPAR delta (also called PPAR beta) and PPAR gamma (PPARg). All these subtypes heterodimerize with Retinoid X receptor (RXR) and these heterodimers regulate transcription of various genes. PPAR-gamma receptor (glitazone receptor) is involved in the regulation of glucose and lipid metabolism. To identify the compounds that inhibit PPAR-gamma signaling, GeneBLAzer PPAR gamma UAS-bla HEK293H cell line (Invitrogen, Carlsbad, CA, USA) containing a beta-lactamase reporter gene under control of an Upstream Activator Sequence (UAS) was used to screen the Tox21 compound library.
Sequence of Peroxisome proliferator-activated receptor gamma (Homo sapiens) (P37231 whole entry, looked up): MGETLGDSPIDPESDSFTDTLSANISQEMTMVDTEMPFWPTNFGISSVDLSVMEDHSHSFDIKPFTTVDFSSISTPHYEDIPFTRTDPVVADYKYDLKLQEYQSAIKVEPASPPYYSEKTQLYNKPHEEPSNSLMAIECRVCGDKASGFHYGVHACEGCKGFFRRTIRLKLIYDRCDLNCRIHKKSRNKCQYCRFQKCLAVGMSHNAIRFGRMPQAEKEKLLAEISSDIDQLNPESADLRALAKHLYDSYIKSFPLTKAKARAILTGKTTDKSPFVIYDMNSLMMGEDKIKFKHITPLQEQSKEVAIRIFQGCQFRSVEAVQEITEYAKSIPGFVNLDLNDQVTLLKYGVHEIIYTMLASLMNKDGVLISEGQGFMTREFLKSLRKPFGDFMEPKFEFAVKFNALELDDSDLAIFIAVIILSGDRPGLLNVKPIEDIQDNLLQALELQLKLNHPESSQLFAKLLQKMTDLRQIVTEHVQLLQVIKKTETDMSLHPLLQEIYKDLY
Tox21 Assay Protocol Summary: PPARg-bla cells were dispensed at 3000 cells/6uL/well in 1536-well black wall/clear bottom plates using a Multidrop Combi (Thermo Fisher Scientific, Waltham, MA) dispenser. After the assay plates were incubated at 37C and 5% CO2 for 5 h, 23 nL of compounds dissolved in DMSO, positive controls or DMSO only was transferred to the assay plate by a Pintool station (Kalypsys, San Diego, CA). The assay plates were incubated at 37C for 17 h. After 1 uL of LiveBLAzerTM B/G FRET substrate was added using a Bioraptr Flying Reagent Dispenser (FRD) workstation (Beckman Coulter, Indianapolis, IN, USA), the plates were incubated at room temperature for 1 h, and fluorescence intensity was measured by an Envision plate reader (PerkinElmer, Shelton, CT).
Take `CCCCC1C(=O)N(c2ccccc2)N(c2ccccc2)C1=O`: the result was inactive.
Next, `CCCCCCCCCCCCCCCC(=O)O`: “inactive”.
Take `CCCC(O)C(CC)CO` (stereo not given): the result was inactive.
For the molecule `Cc1ccccc1C(OCCN(C)C)c1ccccc1` (stereo not given), the result was inactive.
For the molecule `CCCNC(=O)NS(=O)(=O)c1ccc(Cl)cc1`, the result was inactive.
Next, `NC(N)=O`: “inactive”; `Nc1ccn([C@H]2CC[C@@H](CO)O2)c(=O)n1`: “inactive”; `O=C(O)C(=O)O`: “inactive”.
Next, `Nc1ccc(S(=O)(=O)Nc2nccs2)cc1`: “inactive”; `CC(C)[C@@H]1CC[C@@H](C)C[C@H]1O`: “inactive”.
Next, `COC(=O)[C@H](Cc1ccccc1)NC(=O)[C@@H](N)CC(=O)O` (H-Asp-Phe-OMe): “inactive”; `O=C(O)CCCCCCCC(=O)O`: “inactive”.
For the molecule `CC(=O)OCC(COC(C)=O)OC(C)=O`, the result was inactive.
For `O=C(C1CCCCC1)N1CC(=O)N2CCc3ccccc3C2C1` (stereo not given) the value was “inactive”; for `O=C(O)c1cc(N=Nc2ccc(S(=O)(=O)Nc3ccccn3)cc2)ccc1O`, “inactive”.
As for `CCCCC(CC)COC(=O)/C=C/c1ccc(OC)cc1` (stereo not given), the outcome was inactive.
Next, `NC(=O)c1ccccc1O`: “inactive”; `Cc1ccc(O)cc1`: “inactive”; `O=C1NC(=O)c2ccccc21`: “inactive”.
Take `CCCCOC(=O)CC(CC(=O)OCCCC)(OC(C)=O)C(=O)OCCCC`: the result was inactive.
Regarding `O=C(O)CCC(=O)O`, the outcome was inactive.
For `Cc1noc(NS(=O)(=O)c2ccc(N)cc2)c1C` the value was “inactive”; for `NC(=O)c1cnccn1`, “inactive”; for `CCOc1ccc(NC(=O)CC(C)O)cc1` (stereo not given), “inactive”.
Next, `Cc1ccc(S(=O)(=O)NC(=O)NN2CCCCCC2)cc1`: “inactive”.
Next, `NC(=O)NC1NC(=O)NC1=O` (stereo not given): “inactive”; `NC(N)=NC(=O)c1nc(Cl)c(N)nc1N`: “inactive”; `CC(C)(Oc1ccc(C2CC2(Cl)Cl)cc1)C(=O)O` (stereo not given): “inactive”.
For `C1N2CN3CN1CN(C2)C3`, the result was inactive.
For the molecule `Cc1cn([C@H]2C[C@H](N=[N+]=[N-])[C@@H](CO)O2)c(=O)[nH]c1=O`, the result was inactive.
`Nc1ccc(S(=O)(=O)c2ccc(N)cc2)cc1`: the outcome was inactive.
For `CC(=O)Nc1nnc(S(N)(=O)=O)s1` the value was “inactive”; for `CC(O)CN(CCN(CC(C)O)CC(C)O)CC(C)O` (stereo not given), “inactive”.
For `COc1ccc2[nH]cc(CCNC(C)=O)c2c1` the value was “inactive”; for `Cn1cc[nH]c1=S`, “inactive”.
Next, `NNC(=O)c1ccncc1`: “inactive”; `O=S(=O)(O)c1ccc2cc(O)ccc2c1`: “inactive”.
For `CCCC(CCC)C(=O)O`, the result was inactive.
Next, `O=C(O)c1[nH]n(-c2ccc(S(=O)(=O)O)cc2)c(=O)c1N=Nc1ccc(S(=O)(=O)O)cc1`: “inactive”; `O=C(c1ccccc1)C(O)c1ccccc1` (stereo not given): “inactive”.
